Laboratory results taken from ChEMBL document CHEMBL3433997, “St. Jude Leishmania screening dataset” (2016).

Tests used:
Format in all cases: functional
[1] = molecular target: Solute carrier family 2, facilitated glucose transporter member 1 (Homo sapiens) (UniProt P11166); assay: ST_JUDE_LEISH: Cytotoxicity at 2uM final concentration against transgenic Leishmania Mexicana promastigotes LmGLUT1 that are glucose transport deficient and complemented with the human glucose transporter GLUT1. Activity is measured by DNA content using SYBR green in vitro
Chain of Solute carrier family 2, facilitated glucose transporter member 1 (Homo sapiens) (P11166 whole entry): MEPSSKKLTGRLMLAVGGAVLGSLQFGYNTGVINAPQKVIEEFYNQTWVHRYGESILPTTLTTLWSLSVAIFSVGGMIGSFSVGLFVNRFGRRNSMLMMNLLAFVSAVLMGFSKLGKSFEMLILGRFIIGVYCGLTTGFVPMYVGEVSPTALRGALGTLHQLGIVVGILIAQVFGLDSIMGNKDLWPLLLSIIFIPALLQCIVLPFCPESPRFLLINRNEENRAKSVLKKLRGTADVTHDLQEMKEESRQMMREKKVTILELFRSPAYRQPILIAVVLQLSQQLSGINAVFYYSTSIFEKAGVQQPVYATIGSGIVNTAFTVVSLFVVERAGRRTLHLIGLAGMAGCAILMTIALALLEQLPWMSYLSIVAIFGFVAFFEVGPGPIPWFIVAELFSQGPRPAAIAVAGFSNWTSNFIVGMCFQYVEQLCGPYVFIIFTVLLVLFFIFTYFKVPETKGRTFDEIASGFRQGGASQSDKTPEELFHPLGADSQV

[2] = molecular target: Hexose transporter 1 (Plasmodium falciparum) (UniProt O97467); assay: ST_JUDE_LEISH: Cytotoxicity at 2uM final concentration against transgenic Leishmania Mexicana promastigotes LmPfHT that are glucose transport deficient and complemented with the Plasmodium falciparum hexose transporter. Activity is measured by DNA content using SYBR green in vitro
[3] = molecular target: Glucose transporter (Leishmania mexicana) (UniProt O61059); assay: ST_JUDE_LEISH: Cytotoxicity at 2uM final concentration against transgenic Leishmania Mexicana promastigotes LmGT2 that are glucose transport deficient and complemented with the L. Mexicana glucose transporter 2. Activity is measured by DNA content using SYBR green in vitro

SMILES | inhibition [1] [%] | inhibition [2] [%] | inhibition [3] [%]
Cc1nc(-c2ccncc2)sc1C(=O)Nc1ccc(Cl)cc1C(=O)Nc1ccc(Cl)cc1 | 3.13 | 3.01 | 2.19
CCc1ccc(-c2nc3cc(NC(=O)c4cc([N+](=O)[O-])cc([N+](=O)[O-])c4)ccc3o2)cc1 | 2.33 | 1.19 | 2.3
COC(=O)c1ccc(OCC(O)CO)cc1O (stereo unspecified) | 0.55 | 2.14 | -0.04
O=C(NC1CCN(Cc2ccccc2)CC1)c1cccc(Nc2nc(-c3ccccc3)cs2)c1 | 9.1 | 8.88 | 2.09
Cc1ccc(NC(=O)Cc2noc(CC3CCCN3C(=O)N[C@@H](C)c3ccccc3)n2)cc1 (stereo partly specified) | 3.91 | 2.95 | 1.32
COc1c(CN2CCCC2)cccc1-c1cc2c(-c3ccc(C(=O)O)c(C(C)C)c3)ccnc2[nH]1 | 3 | 2.05 | 2.09
CNCCCNCc1ccc(-c2ccc(F)c(Cl)c2)o1 | 0.54 | 1.28 | 0.56
CCc1ccc(N2C(=O)C3C(Cc4ccc(OC(C)(C)C)cc4)NC4(C(=O)N(Cc5ccccc5)c5ccc(F)cc54)C3C2=O)cc1 (stereo unspecified) | 0.6 | -0.02 | -1.06
Cc1cc(O)c(CN2CCN(Cc3cccs3)CC2)cc1C(C)C | -0.44 | 0.02 | 2.94
CCN1C(c2ccc(Cl)cc2)C(CNCc2ccccc2O)CC1(C)CO (stereo unspecified) | 8.9 | 7.62 | 4.57
CC(C)CCN1CCC(Oc2ccc(NC(=O)c3ccc(F)cc3)cc2Cl)CC1 | -2.57 | -4.4 | 0.92
CCCCn1c(Sc2ccc(C#N)c([N+](=O)[O-])c2)nnc1-c1cc(OC)cc(OC)c1 | 0.5 | 3.21 | 0.45
Cc1cccc2nc(-c3cccc(-c4cccc(NC(=O)c5csnn5)c4)c3)[nH]c12 | 4.92 | 1.69 | -0.76
COc1cccc(OCC2CCCN(CCCCNC(=O)c3ccc(NC(=O)c4ccc(Cl)cc4)cc3)C2)c1 (stereo unspecified) | -2.42 | 1.68 | -1.92
CCOc1cc(-c2nnc3[nH]c(=O)n(C)c(=O)c3n2)ccc1OC(C)C | 2.56 | 2.55 | -1.04
COc1ccccc1NC(=O)Nc1ccc(-c2ccc(-c3nc4cccc(C)c4[nH]3)s2)cc1 | 3.53 | 1.17 | 1.64
COc1cc(NC(=O)/C=C/c2cc(F)cc(F)c2F)cc(OCCN2CCC(O)(c3ccccc3)CC2)c1 | 3.43 | 1.97 | 2.47
